SMILES strings stand for the structures. Calls of active or inactive are those of the source.

Assay [1] in a line: compound effects on lung adenocarcinoma cell viability – A549, calcein-AM fluorescence, 48 h, basal, profiling panel (AID 1162). To be noted: higher = more signal.
The nature of assay [2]: compound effects on differentiated 3T3-L1 adipocyte viability – cell-based, 3T3-L1 adipocytes, calcein-AM fluorescence, 48 h, basal, profiling panel (AID 1163). The note with it: 3T3-L1 adipocytes viability, higher = more signal.
Assay [3] is described as follows: compound effects on hepatocellular carcinoma cell viability – HepG2, calcein-AM fluorescence, 48 h, basal, profiling panel (AID 1164). The note with it: higher = more signal.
Assay [4] can be described thus: compound effects on multiple myeloma cell viability – MM1S, calcein-AM fluorescence, 48 h, basal, profiling panel (AID 1165).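 Note: viability of MM1S multiple myeloma cells under basal unstimulated conditions.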 To be noted: higher = more signal.
Assay [5] in a line: calcein-AM signal in unstimulated myeloma cells – cell-based, calcein-AM fluorescence, 48 h, PK04 Diversity Set, profiling panel (AID 1166).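 Note: cells grown under basal conditions without added stimulus.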 To be noted: RPMI8226 myeloma viability, higher = more signal.
Assay [6] is described as follows: JC-1 mitochondrial signal, unstimulated HepG2 cells – cell-based, JC-1 fluorescence, 24 h, 100 nL compound, profiling panel (AID 1167). The note with it: HepG2 mitochondrial potential, higher = more signal.
The nature of assay [7]: JC-1 mitochondrial signal, unstimulated adipocytes – cell-based, JC-1 fluorescence, 3T3-L1 adipocytes, 24 h, 100 nL compound, profiling panel (AID 1168). To be noted: JC-1 mitochondrial fluorescence, higher = more signal, called active from +8 up or from −8 down.
Assay [8] can be described thus: JC-1 mitochondrial signal, unstimulated myeloma cells – cell-based, JC-1 fluorescence, RPMI8226, 24 h, 100 nL compound, profiling panel (AID 1169). To be noted: JC-1 mitochondrial potential fluorescence, higher = more signal.
Assay [9] can be described thus: JC-1 mitochondrial signal, unstimulated MM1S myeloma – cell-based, JC-1 fluorescence, 24 h, 100 nL compound, profiling panel (AID 1170). To be noted: MM1S mitochondrial potential, higher = more signal.
The nature of assay [10]: resazurin metabolic signal in A549 cells – cell-based, resazurin fluorescence, 24 h, PK04 Diversity Set, profiling panel (AID 1171). The note with it: A549 viability, higher = more signal, called active from +8 up or from −8 down. (In general: Resazurin is reduced to fluorescent resorufin, in cell work by metabolically active cells.)
Note: test concentration not given here.

In the case of `O=C1NC(=O)C2C1C=CC(C(O)C(c1ccccc1)c1ccccc1)N2Nc1ccccn1` (stereo not given), the z-score is 0.795 in assay [1]; -0.46 in assay [2]; 0.605 in assay [3]; 0.332 in assay [4]; 0.077 in assay [5]; 0.176 in [6]. The z-score in [7] was -0.219 (inactive); in assay [8], 0.432; in assay [9], 0.525; in [10], -0.0343 (inactive).

On to `O=C1C2C=CC(C(O)C(c3ccccc3)c3ccccc3)N(Nc3ccccc3F)C2C(=O)N1c1ccccc1` (stereo not given), for which the z-score in assay [1] was -0.486; in assay [2] it was -0.368; in assay [3], 0.355; in assay [4], -1.33; in assay [5] it was -0.0284; in assay [6], -1.7. The z-score in assay [7] is -1.3 (inactive); in assay [8], 0.284; in assay [9], -0.73; in [10] it was -0.021 (inactive).

As to `Cc1ccc(S[C@]2(C(=O)NCC(C)C)CC(=O)N(C(C)C)[C@@H]2c2ccc(CO)cc2I)cc1`, the z-score was 1.97 in assay [1]; 0.508 in [2]; 0.867 in [3]; -2.41 in [4]; -2.03 in assay [5]; 0.978 in assay [6]. Also, the z-score in [7] is 0.953 (inactive); in assay [8], -0.94; in assay [9] it was -1.19; in [10], 0.677 (inactive).

Turning to `C[C@H]1C2[C@H](Cc3ccccc3)NC(=O)[C@]23C(=O)N[C@@H](Cc2ccccc2)C(=O)N2CCC[C@H]2C(=O)NC/C=C/CC/C=C/C3[C@@H]2O[C@]12C` (stereo not given in full), the z-score was -0.168 in assay [1]; 1.18 in assay [2]; -0.512 in assay [3]; -0.132 in assay [4]; -0.876 in assay [5]; 1.11 in assay [6]. Also, the z-score in [7] is 0.308 (inactive); in assay [8], 0.0536; in assay [9], 0.793; in assay [10], -0.0612 (inactive).

In the case of `COC(=O)[C@@]1(Cc2ccc(F)cc2)[C@H]2c3cc(C(=O)N(C)C)n(Cc4ccc(C(F)(F)F)nc4)c3C[C@H]2CN1C(=O)c1ccccc1`, the z-score in assay [1] is -0.509; in assay [2] it was -0.602; in assay [3] it was 0.158; in assay [4] it was -0.201; in assay [5] it was -1.36; in assay [6], 1.79. Besides, the z-score was -0.602 (inactive) in assay [7], -0.135 in assay [8], -1.48 in [9] and -0.695 (inactive) in assay [10].

For `[N-]=[N+]=NCc1ccccc1[C@H]1OC(c2ccc(OCCCO)cc2)=N[C@@]1(Cc1ccccc1N=[N+]=[N-])C(=O)N1CCOCC1`, the z-score in assay [1] is -0.612; in assay [2] it was -0.182; in [3] it was -0.659; in assay [4], -2.69; in [5] it was -3.44; in assay [6], -1.26. In addition, the z-score in assay [7] was -0.866 (inactive); in assay [8], -1.11; in assay [9], -2.14; in assay [10] it was -0.772 (inactive).

For `CO[C@H]1O[C@H](CO)[C@@H](OC(=O)Nc2cccc(F)c2)[C@H](OC(=O)Nc2ccc3c(c2)OCO3)[C@@H]1OC(=O)Nc1ccc2c(c1)OCO2`, the z-score was -1.33 in assay [1]; 0.726 in assay [2]; -1.07 in [3]; -1.49 in [4]; -1.74 in assay [5]; -0.96 in [6]. Further, the z-score is -0.672 (inactive) in [7], -0.571 in assay [8], -0.964 in assay [9] and -1.47 (inactive) in assay [10].

`CCCC=C(CCC)[C@@H](NC(=O)c1ccc(C(=O)OC)cc1)c1ccc(C(=O)OC)cc1`: the z-score in assay [1] is -1.48; in assay [2], -0.454; in assay [3], -1.54; in assay [4], -1; in assay [5], -1.59; in [6], -0.261. Also, the z-score in assay [7] was -1.28 (inactive); in assay [8] it was -0.342; in assay [9] it was -1.15; in assay [10] it was 0.69 (inactive).

With `COC(=O)c1c2oc(c1C(=O)OC)C(=O)N[C@H](Cc1ccccc1)Cn1cc(nn1)C1(CCCCC1)NC(=O)N[C@H](CO)CC2`, the z-score was 0.78 in [1]; 0.705 in assay [2]; 0.286 in assay [3]; 0.977 in assay [4]; 0.943 in assay [5]; 0.381 in [6]. For the same molecule, the z-score is 0.621 (inactive) in assay [7], -0.662 in [8], -1.2 in assay [9] and -0.547 (inactive) in [10].

Turning to `C=C1C(=O)C=C2CN(C(=O)c3ccccc3)[C@@](Cc3ccc(F)cc3)(C(=O)OC)[C@@H]12`, the z-score in assay [1] was -3.89; in assay [2], -1.94; in [3], -5.62; in assay [4] it was -3.36; in assay [5], -4.73; in [6] it was -3.92. Also, the z-score in assay [7] was 3.42 (inactive); in assay [8], -0.764; in assay [9], -2.82; in assay [10], -7 (inactive).

For the molecule `[N-]=[N+]=Nc1ccccc1C[C@@]1(C(=O)NCC(O)CO)N=C(c2ccc(OCCCO)cc2)O[C@@H]1c1ccccc1N=[N+]=[N-]` (stereo not given in full), the z-score was -3.97 in assay [1]; -0.0164 in [2]; -4.63 in assay [3]; -3.55 in assay [4]; -3.85 in assay [5]; -2 in assay [6]. The z-score was -0.264 (inactive) in [7], -1.21 in assay [8], -1.34 in assay [9] and -3.27 (inactive) in assay [10].

`COC(=O)[C@@]1(Cc2ccc(OC)cc2)[C@H]2c3cc(C(=O)N(C)C)n(Cc4c(CO)[nH]cc(C)c4=O)c3C[C@H]2CN1C(=O)c1ccccc1`: the z-score in assay [1] was -1.38; in [2] it was -0.621; in assay [3], -0.177; in [4], -0.314; in assay [5] it was -0.411; in [6] it was -0.67. Moreover, the z-score in assay [7] is -1.33 (inactive); in assay [8], -0.0347; in assay [9] it was -1.24; in assay [10] it was 0.252 (inactive).

For the molecule `C=CC[C@]1(C(=O)NCC(O)CO)N=C(c2ccc(OCCCO)cc2)O[C@H]1c1ccccc1CN=[N+]=[N-]` (stereo not given in full), the z-score in assay [1] is 0.444; in assay [2], -0.0459; in assay [3], 1.31; in assay [4], -0.22; in [5] it was -0.365; in assay [6], 1.28. Besides, the z-score in assay [7] is -0.451 (inactive); in assay [8] it was -0.427; in [9], -0.825; in [10], -0.389 (inactive).

With `COC(=O)[C@@]1(Cc2ccc(F)cc2)[C@H]2c3cc(C(=O)N4CCCC4)n(CCc4c[nH]c5cc(F)ccc45)c3C[C@H]2CN1C(=O)c1ccccc1`, the z-score in [1] is -0.767; in [2], -0.0351; in [3], 0.194; in assay [4], -0.234; in [5] it was -1.37; in assay [6], 2.18. Besides, the z-score in assay [7] was -1.2 (inactive); in assay [8], -0.449; in assay [9], -1.21; in assay [10] it was 0.339 (inactive).

In the case of `C=C(/C=C\CNS(=O)(=O)c1ccc(C)cc1)[C@H](O)[C@H]1CCCN1S(=O)(=O)c1ccccc1[N+](=O)[O-]`, the z-score in [1] was -0.635; in assay [2], 0.186; in assay [3], -1.3; in [4], -3.14; in assay [5], -1.51; in assay [6], -3.05. For the same molecule, the z-score in assay [7] was -0.955 (inactive); in assay [8], -0.938; in [9], -0.671; in assay [10], 0.0403 (inactive).

The values above are taken from PubChem BioAssay.
